“And” between values parts separate entries of the source, which are not always exact repeats. Equal entries are not always repeated. Results filed as inconclusive are left out. The source made the active and inactive calls. Calls come from the whole dose curve; as a rule, active = well fitted curve in the direction sought with a large enough effect; inconclusive = small, poorly fitted or top-dose-only effect, or another doubt; inactive = no such curve, though single readings can be large; an effect the other way counts as inactive or inconclusive.
Tests used:
[1] = Cellular Toxicity (caspase-3) Jurkat (AID 655); settings: Jurkat caspase-3 activation, luminescence; caspase-3 activation: at 92.2 µM (top of the series), DMSO = 0%, tamoxifen = 100%;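 note: cells exposed to compound for 16 h at 37 °C before reading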; note: potency is the fitted concentration of half-maximal effect
Outline: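 Jurkat cells (5000/well) in complete medium were treated with compounds for 16 hr at 37 °C, then Caspase-Glo 3/7 luminescence was read after 20 min at room temperature. Data normalized to DMSO (basal) and 100 uM tamoxifen (100%); AC50 from Hill fit.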

[2] = Cellular Toxicity (caspase-3) HUV-EC-C (AID 656)
Outline: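 HUV-EC-C endothelial cells, 1000/well, were pre-incubated 5 hr at 37°C, then exposed to compounds for 16 hr at 37°C. Caspase-Glo 3/7 luminescence was read after 20 min at room temperature. AC50 came from Hill fits, normalized to DMSO and 100 uM tamoxifen.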

[3] = Cellular Toxicity (caspase-3) BJ (AID 658);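 note: 0% = DMSO basal and 100% = 10 µM staurosporine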
Outline: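 Plated BJ cells (1000/well) rested 5 hr, received compound for 16 hr at 37 °C, then Caspase-Glo 3/7 reagent for 1 hr at room temperature before luminescence reading.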

[4] = Cellular Toxicity (caspase-3) MRC-5 (AID 659);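 note: 0% = DMSO basal and 100% = 10 µM staurosporine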
Outline: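 Apoptosis readout in MRC-5 cells: luciferase light generated after caspase 3/7 cleaves a peptide-aminoluciferin substrate, measured post 16 hr compound incubation at 37 °C.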

[5] = Cellular Toxicity (caspase-3) Mesangial (AID 660);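 note: combined caspase 3 and 7 activity read by Caspase-Glo luminescence; cells exposed to compound for 16 h before the caspase read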
Outline: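 Seed cells derived from normal human renal glomeruli, incubate 5 h, add compounds across concentrations and incubate 16 h at 37 °C. Caspase 3/7 activation is then quantified by luciferase light, with AC50 derived by Hill modeling.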

[6] = Cellular Toxicity (caspase-3) SK-N-SH (AID 661);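 note: 0% = DMSO basal and 100% = 10 µM staurosporine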
Outline: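 Cells were seeded and incubated 5 hr at 37 °C, dosed with compound over a concentration range for 16 hr, then given Caspase-Glo 3/7 reagent for 1 hr at room temperature before luminescence reading.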

[7] = Cellular Toxicity (caspase-3) H-4-II-E (AID 663);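 note: cells exposed to compound for 16 hr before readout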
Outline: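 Caspase 3/7 activation measured in H-4-II-E cells in complete culture medium after 16 hr treatment at 37 °C, using luciferase-coupled substrate readout; AC50 values come from Hill-equation fits of normalized concentration-response data.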

[8] = Cellular Toxicity (caspase-3) Hek293 (AID 664);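 note: cells exposed to compound for 16 h at 37 °C before readout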
Outline: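 qHTS, HEK293 (human embryonic kidney), 16 h cpd exposure in complete medium. Caspase-3/7 activation = luminescence increase; normalized to DMSO/100 uM tamoxifen; Hill-fit AC50.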

[9] = Cellular Toxicity (caspase-3) N2a (AID 665);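 note: compound exposure lasted 16 h at 37 °C before readout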
Outline: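 Caspase-3/7 activation, measured as increased luminescence from aminoluciferin release, is quantified in mouse N2a cells exposed to compounds for 16 h. Values are normalized to DMSO and 10 uM staurosporine, with AC50 derived by Hill modelling.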

[10] = Cellular Toxicity (caspase-3) Renal Proximal Tubule (AID 667);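 note: cells exposed to compound for 16 hours at 37 °C before detection; 0% = DMSO basal and 100% = 10 µM staurosporine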
Outline: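 Primary rat proximal tubule cells, 1000/well, 5 h plating at 37 °C, then compound 16 h at 37 °C. Caspase-Glo 3/7 reagent, 1 h RT, luminescence. Normalized to DMSO (basal) and 10 uM staurosporine (100%); Hill-fit AC50.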

CCCCC/C=C\C/C=C\CCCCCCCC(=O)O
inactive: caspase-3 activation [1] 2.62% | outcome [2] | outcome [3] | outcome [4] | outcome [5] | outcome [6] | outcome [7] | outcome [8] | outcome [9] | outcome [10]

IC(I)I
inactive: caspase-3 activation [1] -0.0373% | outcome [2] | outcome [3] | outcome [4] | outcome [5] | outcome [6] | outcome [7] | outcome [8] | outcome [9] | outcome [10]

CC1=C(/C=C/C(C)=C/C=C/C(C)=C/CO)C(C)(C)CCC1
inactive: outcome [2] | outcome [3] | outcome [4] | outcome [5] | outcome [6] | outcome [7] | outcome [9] | outcome [10]

O=CCCCC=O
inactive: outcome [2] | outcome [5] | outcome [8] | outcome [9] | outcome [10]
active: Potency [1] 6.31 µM

CC(O)CO (stereo not drawn)
inactive: caspase-3 activation [1] 1.29% and 0.367% | outcome [2] | outcome [3] | outcome [4] | outcome [5] | outcome [6] | outcome [7] | outcome [8] | outcome [9] | outcome [10]

CC1=C2[C@@H]([C@H](C)CC[C@H]2/C=C(\C)C(=O)O)[C@H](O)C1
inactive: caspase-3 activation [1] 0.468% | outcome [2] | outcome [3] | outcome [4] | outcome [5] | outcome [6] | outcome [7] | outcome [8] | outcome [9] | outcome [10]

CCOc1ccc2c(c1)C(C)=CC(C)(C)N2
inactive: caspase-3 activation [1] 15.7% | outcome [2] | outcome [3] | outcome [4] | outcome [5] | outcome [6] | outcome [7] | outcome [8] | outcome [9] | outcome [10]

CCCCCCCC(=O)O
inactive: caspase-3 activation [1] -0.427% and 1.06% | outcome [2] | outcome [3] | outcome [4] | outcome [5] | outcome [6] | outcome [7] | outcome [8] | outcome [9] | outcome [10]

CCCCCCCC/C=C\CCCCCCCC(=O)O
inactive: caspase-3 activation [1] 1.62% | outcome [2] | outcome [3] | outcome [4] | outcome [5] | outcome [6] | outcome [7] | outcome [8] | outcome [9] | outcome [10]

Cc1ccccc1
inactive: caspase-3 activation [1] -1.43% and -0.873% | outcome [2] | outcome [3] | outcome [4] | outcome [5] | outcome [6] | outcome [7] | outcome [8] | outcome [9] | outcome [10]

O=S(=O)(O)O
inactive: caspase-3 activation [1] 4.57% and 0.977% | outcome [2] | outcome [3] | outcome [4] | outcome [5] | outcome [6] | outcome [7] | outcome [8] | outcome [9] | outcome [10]

Nc1ccn([C@H]2CS[C@@H](CO)O2)c(=O)n1
inactive: caspase-3 activation [1] -0.771% | outcome [2] | outcome [3] | outcome [4] | outcome [5] | outcome [6] | outcome [7] | outcome [8] | outcome [9] | outcome [10]

CCOC(C)=O
inactive: caspase-3 activation [1] -0.547% | outcome [2] | outcome [3] | outcome [4] | outcome [5] | outcome [6] | outcome [7] | outcome [8] | outcome [9] | outcome [10]

O=C(O)CCC(=O)C(=O)O
inactive: caspase-3 activation [1] 0.778% | outcome [2] | outcome [3] | outcome [4] | outcome [5] | outcome [6] | outcome [7] | outcome [8] | outcome [9] | outcome [10]

CC(C)(C)NC(=O)[C@@H]1C[C@@H]2CCCC[C@@H]2CN1C[C@@H](O)[C@H](Cc1ccccc1)NC(=O)[C@H](CC(N)=O)NC(=O)c1ccc2ccccc2n1
inactive: outcome [5] | outcome [9] | outcome [10]
active: caspase-3 activation [1] 116%

CC(C)=O
inactive: caspase-3 activation [1] -1.17% | outcome [2] | outcome [3] | outcome [4] | outcome [5] | outcome [6] | outcome [7] | outcome [8] | outcome [9] | outcome [10]

Source: PubChem BioAssay (NCATS)
